Drawing on PubChem BioAssay AID1159580 (chemical genetic matrix, 2015), this text covers normalized growth for one compound.

The structures appear in SMILES notation. Hit rate of the full screen: of about 5,500 compounds, about 2,000 (36%) were called active. Not shown: some 18% with an inconclusive outcome. The list shows a part of the results. Unmarked numbers belong to inactive results. Rule as the data show it: active = normalized growth mostly below about 0.91 (no sharp cut-off); inconclusive = no clear call, values can overlap the other calls; inactive = mostly above about 0.92.

The assay can be described thus: chemical genetic growth profiling, strain panel (AID 1159580).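 Also: tested at 20 µM; growth read once vehicle control cultures reached saturation at 30 °C; 1 = growth at the plate median or of vehicle wells; lower values mean less growth of the strain.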 As to conditions: S. cerevisiae deletion strains, growth OD.

In the case of `C(=C\c1ccccc1)/CN1CCN(C(c2ccccc2)c2ccccc2)CC1`, the normalized growth is 0.995 (locus YAL040C, strain CLN3, active compounds read low); 0.992 (locus YCL061C, strain MRC1 (second series), active compounds read low); 1.09 [resistant] (active) (locus YER002W, strain NOP16, active compounds read low); 0.998 (locus YMR307W, strain GAS1, active compounds read low); 0.851 (locus YNL153C, strain GIM3, active compounds read low); 1.11 (locus YNL197C, strain WHI3, active compounds read low). For the same compound, the normalized growth reads like this: (locus YNL224C, strain SQS1, active compounds read low) 1.02; (locus YOR083W, strain WHI5 (second series), active compounds read low) 0.99; (locus YPL055C, strain LGE1, active compounds read low) 1.
